# Results reported in PubChem BioAssay (NCATS).
# Inconclusive results are not listed. The source made the active and inactive calls. The call rests on the fitted dose curve; in most records, active means well fitted curve in the direction sought with a large enough effect; inconclusive means small, poorly fitted or top-dose-only effect, or another doubt; inactive means no such curve, though single readings can be large; an effect the other way counts as inactive or inconclusive.
# Test: Quantitative highthroughput screen to assess conditional lethalithy of NOMO1 cells grown in Human Plasma-Like Medium with dialyzed fetal bovine serum (HPLM+ds) (AID 1963878);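 on viability: 100% = DMSO wells and 0% = empty wells on each plate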
# Details: NOMO1 AML cells in HPLM+ds, CellTiter-Glo viability, 48 h; series mostly up to 45.8 µM; viability: at the top concentration
# Procedure, shortened: (§1)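 Each medium arm—HPLM with 10% dialyzed FBS, or RPMI1640 with 5 mM glucose and 10% untreated or dialyzed FBS—was screened against an 11-point, 3-fold compound titration for 48 h at 37 °C, with CellTiter-Glo luminescence as endpoint.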
# Further: nearly all actives have a fitted effect of over 35% in size.
# Potency means the concentration at half of the fitted maximal effect.
Compound,Potency,viability
NC1=NC(=O)N2CC12 (stereo unspecified),4.18 µM (active),
CC(C)(O)C=CC(=O)[C@](C)(O)[C@H]1[C@H](O)C[C@]2(C)[C@@H]3CC=C4[C@@H](C=C(O)C(=O)C4(C)C)[C@]3(C)C(=O)C[C@@]12C,0.209 µM (active),
CC=C(C)C(=O)O[C@H]1C(C)=C2[C@@H]3OC(=O)[C@@](C)(O)[C@@]3(O)[C@@H](OC(=O)CCC)C[C@](C)(OC(C)=O)[C@@H]2[C@@H]1OC(=O)CCCCCCC,0.0662 µM (active),
C[C@]12CC[C@H]3[C@@H](CCC4=CC(=O)CC[C@@]43C)[C@H]1CC[C@H]2OC(=O)CCC1CCCC1,,101% (inactive)
COC1=CC(C)=C[C@@H](C)[C@@H](O)[C@@H](C)CC(C)=CC=C[C@H](OC)[C@H]([C@@H](C)[C@@H](O)[C@H](C)[C@@]2(O)C[C@@H](O)[C@H](C)[C@@H](C(C)C)O2)OC1=O,0.0662 µM (active),

# Test: Quantitative highthroughput screen to assess conditional lethalithy of P12 Ichikawa cells grown in Human Plasma-Like Medium with dialyzed fetal bovine serum (HPLM+ds) (AID 1963879)
# Details: ATP luminescence, 48 h; Potency: viability; series mostly up to 45.8 µM; viability: at the top concentration
# Procedure, shortened: as §1
Compound,viability,Potency
Cc1ccccc1-n1c(Cn2cnc3c(N)ncnc32)nc2cccc(C)c2c1=O,68.8% (inactive),
CC(C)N[C@@H]1CCn2c(=O)[nH]c3cccc(c32)[C@@H]1O,101% (inactive),
CC(=O)OCC1=C(C(=O)O)N2C(=O)[C@@H](N)[C@@H]2SC1,,1.48 µM (active)
CC(=Cc1csc(C)n1)[C@@H]1C[C@H]2O[C@]2(C)CCC[C@H](C)[C@@H](O)[C@@H](C)C(=O)C(C)(C)[C@@H](O)CC(=O)O1,20.4% (inactive),
C[C@H]([C@H](O)CCC(C)(C)O)[C@H]1CC[C@@]2(O)C3=CC(=O)[C@@H]4C[C@@H](O)[C@@H](O)C[C@]4(C)[C@@H]3CC[C@]12C,102% (inactive),
c1ccc(CCCN2CCN(CCOC(c3ccccc3)c3ccccc3)CC2)cc1,80.1% (inactive),
C=C[C@@H]1CN2CCC1C[C@@H]2[C@@H](O)c1ccnc2ccccc12 (stereo partly specified),92.5% (inactive),
C[C@@H]1[C@@H](C(=O)C[C@H]2O[C@@H]3O[C@]4(C)CC[C@@H]5[C@H](C)CC[C@@H]([C@H]2C)[C@@]35OO4)O[C@@H]2O[C@]3(C)CC[C@H]4[C@H](C)CC[C@@H]1[C@@]24OO3,,23.5 µM (active)
C[C@]12CC[C@H]3[C@@H](CCC4=CC(=O)CC[C@@]43C)[C@H]1CC[C@H]2O,103% (inactive),
C[C@@H]1CC[C@@]2(OC1)O[C@H]1C[C@H]3[C@@H]4CC=C5C[C@@H](O[C@@H]6O[C@H](CO)[C@@H](O[C@@H]7O[C@@H](C)[C@H](O)[C@@H](O)[C@@H]7O)[C@H](O)[C@@H]6O[C@@H]6O[C@@H](C)[C@H](O)[C@@H](O)[C@@H]6O)CC[C@]5(C)[C@@H]4CC[C@]3(C)[C@@H]1[C@H]2C,,26.4 µM (active)
C#C[C@]1(O)C=C[C@@H]2[C@@H]3CCC4=CC(=O)CC[C@@H]4[C@H]3CC[C@@]21CC,99.4% (inactive),
COC1(CS(=O)c2ccccc2)CCN(CCc2c[nH]c3ccc(F)cc23)CC1 (stereo unspecified),94.7% (inactive),
CC(=O)O[C@@]12CO[C@H]1C[C@H](O)[C@@]1(C)C(=O)[C@H](O)C3=C(C)[C@@H](O)C[C@@](O)([C@@H](OC(=O)c4ccccc4)[C@@H]21)C3(C)C,,10.5 µM (active)
C[C@]12CC[C@@H]3[C@@H](CCC4=CC(=O)CC[C@@H]43)[C@@H]1CC[C@@H]2OC(=O)CCc1ccccc1,97.7% (inactive),
NC1CC1c1ccccc1 (stereo unspecified),100% (inactive),
O=C1CCC[C@@H]2[C@H]3CCCN4CCC[C@@H](CN12)[C@@H]34,97.3% (inactive),
CNC(=O)c1ccc(N2C(=S)N(c3ccc(C#N)c(C(F)(F)F)c3)C(=O)C23CCC3)cc1F,100% (inactive),

# Test: Quantitative highthroughput screen to assess conditional lethalithy of P12 Ichikawa cells grown in RPMI1640 with dialyzed fetal bovine serum (RPMI+ds) (AID 1963880);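 on viability: 100% = DMSO wells and 0% = empty wells on each plate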
# Details: ATP luminescence, 48 h; Potency: P12-Ichikawa viability; series mostly up to 45.8 µM; viability: at the top concentration
# Procedure, shortened: as §1
Compound,Potency,viability
NC1=NC(=O)N2CC12 (stereo unspecified),6.62 µM (active),
CC(C)(O)C=CC(=O)[C@](C)(O)[C@H]1[C@H](O)C[C@]2(C)[C@@H]3CC=C4[C@@H](C=C(O)C(=O)C4(C)C)[C@]3(C)C(=O)C[C@@]12C,0.166 µM (active),
CC(=O)OCC1=C(C(=O)O)N2C(=O)[C@@H](N)[C@@H]2SC1,2.35 µM (active),
CC(=Cc1csc(C)n1)[C@@H]1C[C@H]2O[C@]2(C)CCC[C@H](C)[C@@H](O)[C@@H](C)C(=O)C(C)(C)[C@@H](O)CC(=O)O1,,37.3% (inactive)
C=C[C@@H]1CN2CCC1C[C@@H]2[C@@H](O)c1ccnc2ccccc12 (stereo partly specified),,86.1% (inactive)
C[C@@H]1[C@@H](C(=O)C[C@H]2O[C@@H]3O[C@]4(C)CC[C@@H]5[C@H](C)CC[C@@H]([C@H]2C)[C@@]35OO4)O[C@@H]2O[C@]3(C)CC[C@H]4[C@H](C)CC[C@@H]1[C@@]24OO3,16.6 µM (active),
C[C@]12CC[C@H]3[C@@H](CCC4=CC(=O)CC[C@@]43C)[C@H]1CC[C@H]2O,,101% (inactive)
CC=C(C)C(=O)O[C@H]1C(C)=C2[C@@H]3OC(=O)[C@@](C)(O)[C@@]3(O)[C@@H](OC(=O)CCC)C[C@](C)(OC(C)=O)[C@@H]2[C@@H]1OC(=O)CCCCCCC,0.132 µM (active),
COC1(CS(=O)c2ccccc2)CCN(CCc2c[nH]c3ccc(F)cc23)CC1 (stereo unspecified),,87.5% (inactive)
COC1=CC(C)=C[C@@H](C)[C@@H](O)[C@@H](C)CC(C)=CC=C[C@H](OC)[C@H]([C@@H](C)[C@@H](O)[C@H](C)[C@@]2(O)C[C@@H](O)[C@H](C)[C@@H](C(C)C)O2)OC1=O,0.0662 µM (active),
NC1CC1c1ccccc1 (stereo unspecified),,103% (inactive)
COc1ccc2c(c[n+](C)c3c4cc5c(cc4ccc23)OCO5)c1OC,14.8 µM (active),
O=C1CCC[C@@H]2[C@H]3CCCN4CCC[C@@H](CN12)[C@@H]34,,95.5% (inactive)
CNC(=O)c1ccc(N2C(=S)N(c3ccc(C#N)c(C(F)(F)F)c3)C(=O)C23CCC3)cc1F,,102% (inactive)
